Source: PubChem BioAssay (Tox21)
A number with no mark means an inactive call. Records with an inconclusive call do not appear. A call without a number means that no potency is given here. Active and inactive are the calls of the source. Unless noted, calls follow the shape of the dose curve; as a rule, active = well fitted curve in the direction sought with a large enough effect in the repeat runs; inconclusive = weak or mixed curves; inactive = no such curve, though single readings can be large; an effect the other way counts as inactive or inconclusive.

Columns and labels:
[1] = target: Luciferin 4-monooxygenase (Photinus pyralis) (UniProt P08659); assay: qHTS assay to identify small molecule inhibitors of firefly luciferase (AID 1224835); also: nearly all actives have a fitted effect of over 25% in size
How it was run: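 Quantitative HTS format; KM concentrations of both substrates. Purified P. pyralis FLuc activity quantified from luminescence images.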

[2] = qHTS assay to identify small molecule agonists of the constitutive androstane receptor (CAR) signaling pathway - cell viability counter screen (AID 1224836); also: nearly all actives have a fitted effect of over 45% in size; also: potency is read from the fitted curve at half-maximal effect
How it was run: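 Using CellTiter-Fluor, viability of HepG2 cells harbouring hCAR and CYP2B6-2.2kb was measured following 23 h incubation with a 15-concentration compound series plus PK11195 (0.75 uM final).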

[3] = qHTS assay to identify small molecule antagonists of the constitutive androstane receptor (CAR) signaling pathway - cell viability counter screen (AID 1224837); also: nearly all actives have a fitted effect of over 45% in size; also: potency is read from the fitted curve at half-maximal effect
How it was run: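 Counter screen run in HepG2-CYP2B6-hCAR cells: 4 hr settle, compound titration (15 concentrations) with 50 nM CITCO, 23 hr at 37 C/5% CO2, CellTiter-Fluor fluorescence.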

[4] = target: Nuclear receptor subfamily 1 group I member 3 (Homo sapiens) (UniProt Q14994); assay: qHTS assay to identify small molecule antagonists of the constitutive androstane receptor (CAR) signaling pathway (AID 1224838);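 also: HepG2 cells stably expressing hCAR with CYP2B6 luciferase reporter stimulated by CITCO; nearly all actives have a fitted effect of over 40% in size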; also: potency is read from the fitted curve at half-maximal effect
How it was run: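 Cell line: HepG2 double-stable for hCAR and CYP2B6-2.2kb reporter. Agonist: CITCO, 50 nM final. Compounds: 15 concentrations, 24 h, 37 C. Detection: ONE-Glo luminescence.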

[5] = target: Nuclear receptor subfamily 1 group I member 3 (Homo sapiens) (UniProt Q14994); assay: qHTS assay to identify small molecule agonists of the constitutive androstane receptor (CAR) signaling pathway (AID 1224839);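 also: HepG2 cells stably carrying human CAR and a CYP2B6 luciferase reporter; nearly all actives have a fitted effect of over 15% in size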
How it was run: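 Double-stable HepG2 cells (hCAR, CYP2B6-2.2kb) seeded 4 h before compound addition. Exposure 24 h with 0.75 uM PK11195 final. Luciferase detected by ONE-Glo.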

[6] = qHTS assay to identify small molecule agonists of the hypoxia (HIF-1) signaling pathway - cell viability counter screen (AID 1224844; calls by dose curve; also: nearly all actives have a fitted effect of over 50% in size)
How it was run: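 Cells (HRE-bla ME-180, 2,000 per well) sat 5 hrs at 37C, got compound for 17 hrs, were read for CCF4-AM FRET, and were finally lysed with CellTiter-Glo for a 30 min room-temperature luminescence read.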

[7] = qHTS RealTime-Glo MT Cell Viability Assay in HepG2 cells - 24 hour (AID 1224867); also: nearly all actives have a fitted effect of over 50% in size; also: potency is read from the fitted curve at half-maximal effect
How it was run: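 Real-time, nonlytic viability: 600 HepG2 cells/well mixed with NanoLuc enzyme plus prosubstrate; 5 h settle, compound (DMSO) added by pintool; luminescence monitored over 40 h at 37 C.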

[8] = qHTS RealTime-Glo MT Cell Viability Assay in HEK293 cells - 32 hour (AID 1224868); also: nearly all actives have a fitted effect of over 50% in size; also: potency is read from the fitted curve at half-maximal effect
How it was run: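 Cells + reagent dispensed (600 cells/well, HEK293) → 5 h at 37 C/5% CO2 → 23 nL compound in DMSO pinned → 40 h at 37 C → luminescence read at 0, 8, 16, 24, 32, 40 h.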

[9] = A CellTox Green Cytotoxicity Assay to monitor cytotoxicity in HEK293 cells - 0 hour (AID 1224869); also: nearly all actives have a fitted effect of over 50% in size
How it was run: (§1)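 Fluorescence intensity, read at 0, 8, 16, 24, 32 and 40 h of compound treatment, reflected dye binding to DNA of dead HEK293 cells; compounds (23 nL, DMSO) were added 5 h after plating cells with reagent.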

[10] = qHTS RealTime-Glo MT Cell Viability Assay in HepG2 cells - 40 hour (AID 1224870); also: nearly all actives have a fitted effect of over 50% in size; also: potency is read from the fitted curve at half-maximal effect
How it was run: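 HepG2 cells mixed with RealTime-Glo MT reagents (NanoLuc plus cell-permeant prosubstrate) were seeded at 600 cells/well, incubated 5 h at 37 C/5% CO2, then pinned with compounds in DMSO; nonlytic luminescence tracked viability during 40 h treatment.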

[11] = A CellTox Green Cytotoxicity Assay to monitor cytotoxicity in HEK293 cells - 40 hour (AID 1224871); also: nearly all actives have a fitted effect of over 45% in size
How it was run: as §1

[12] = target: Thyrotropin receptor (Homo sapiens) (UniProt P16473); assay: qHTS assay to identify small molecule agonists of the thyroid stimulating hormone receptor (TSHR) signaling pathway (AID 1224843; calls by dose curve; also: nearly all actives have a fitted effect of over 45% in size)
How it was run: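 Cell line HEK293 with TSHR; density 800/well. Exposure 30 min RT. Readout HTRF cAMP (cAMP-d2/anti-cAMP-cryptate), 1 h RT before reading.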

[13] = qHTS assay to identify small molecule agonists of H2AX (AID 1224845; active = well fitted activation curve with a large enough effect in the signal ratio in the repeat runs, not every such curve was filed as active; the % refers to the signal ratio)
How it was run: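 Wild-type CHO-K1 cells plated overnight, then exposed 3 hr at 37C to compounds at 15 concentrations (0.76% DMSO). Lysed, then HTRF anti-pH2AX(S139)-cryptate/anti-H2AX-d2 detection after 24 hr at room temperature; emissions 665 and 620 nm.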

[14] = qHTS assay to identify small molecule agonists of the hypoxia (HIF-1) signaling pathway (AID 1224846; active = well fitted activation curve with a large enough effect in the signal ratio in the repeat runs, not every such curve was filed as active; the % refers to the signal ratio)
How it was run: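 A low-serum medium (0.5% dialyzed FBS) holding 2,000 HRE-bla ME-180 cells per well is preincubated for 5 hrs, dosed with compounds by pintool, and kept a further 17 hrs at 37C, 5% CO2 before CCF4-AM FRET detection of beta-lactamase.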

[15] = qHTS assay to identify small molecule agonists of H2AX - cell viability counter screen (AID 1224847; calls by dose curve; also: top concentration of the series differs between compounds; nearly all actives have a fitted effect of over 30% in size)
How it was run: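 Quantitative HTS viability measurement: CHO-K1 wild-type cells in serum (10% FBS) medium, short 3 hr drug exposure at 37C with 0.76% DMSO, CellTiter-Glo luminescent detection.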

[16] = qHTS assay to identify small molecule antagonists of the estrogen related receptor signaling pathway with the pleiotropic PPARgamma coactivator (PGC) from Tox21 10K library - cell viability counter screen (AID 1224840; active = well fitted cell-killing curve with a large enough effect in the repeat runs, not every such curve was filed as active; also: nearly all actives have a fitted effect of over 40% in size)
How it was run: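 Following seeding of 2,000 PGC/ERR cells/well and 6 hours' incubation, test compounds were delivered in DMSO. The plates then sat 17.5 hours at 37 C before a fluorogenic live-cell protease reagent (CellTiter-Fluor) was read after 30 min.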

[17] = qHTS assay to identify small molecule antagonists of the estrogen related receptor signaling pathway with the pleiotropic PPARgamma coactivator (PGC) from Tox21 10K library (AID 1224841; call rule not given here)
How it was run: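 qHTS antagonist format: PGC/ERR cells, 2k/well, compound in DMSO by pin transfer after 6 h attachment, 18 h treatment at 37 C, One-Glo luminescence read at 30 min.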

[18] = qHTS assay to identify small molecule antagonists of the estrogen related receptor (ERR) signaling pathway from Tox21 library (AID 1224848); also: nearly all actives have a fitted effect of over 50% in size
How it was run: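 Screening used an ERR reporter line supplied by NTP, exposed for 18 h at 37 C to library compounds delivered in DMSO. Signal was luciferase luminescence developed with ONE-Glo at room temperature for 30 min.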

[19] = qHTS assay to identify small molecule agonists of the estrogen related receptor (ERR) signaling pathway from Tox21 library (AID 1224849; calls by dose curve; also: nearly all actives have a fitted effect of over 15% in size); settings: ERR reporter cell line, ONE-Glo luciferase, 18 h; at 92.4 µM (top of the series) unless noted
How it was run: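 Screening used an NTP-provided ERR luciferase cell line. Compounds in DMSO were added 6 h after seeding and left 18 h at 37 C before a 30 min ONE-Glo step and luminescence reading.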

Chain of Luciferin 4-monooxygenase (Photinus pyralis) (P08659 whole entry, looked up): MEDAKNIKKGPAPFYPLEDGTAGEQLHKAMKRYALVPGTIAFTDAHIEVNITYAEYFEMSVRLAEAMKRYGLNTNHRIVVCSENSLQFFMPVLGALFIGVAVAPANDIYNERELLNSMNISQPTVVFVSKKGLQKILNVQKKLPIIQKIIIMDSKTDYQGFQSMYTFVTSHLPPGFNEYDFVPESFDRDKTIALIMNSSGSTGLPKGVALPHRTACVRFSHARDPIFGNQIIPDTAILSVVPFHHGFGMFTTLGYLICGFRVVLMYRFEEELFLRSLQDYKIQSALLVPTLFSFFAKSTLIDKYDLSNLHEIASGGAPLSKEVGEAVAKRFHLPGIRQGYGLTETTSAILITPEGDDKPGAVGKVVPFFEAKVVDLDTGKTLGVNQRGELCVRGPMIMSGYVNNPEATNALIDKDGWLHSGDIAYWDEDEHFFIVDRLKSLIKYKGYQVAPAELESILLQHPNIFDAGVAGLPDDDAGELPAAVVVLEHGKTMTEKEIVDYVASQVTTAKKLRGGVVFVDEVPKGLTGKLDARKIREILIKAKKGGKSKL
Chain of Nuclear receptor subfamily 1 group I member 3 (Homo sapiens) (Q14994 whole entry, looked up): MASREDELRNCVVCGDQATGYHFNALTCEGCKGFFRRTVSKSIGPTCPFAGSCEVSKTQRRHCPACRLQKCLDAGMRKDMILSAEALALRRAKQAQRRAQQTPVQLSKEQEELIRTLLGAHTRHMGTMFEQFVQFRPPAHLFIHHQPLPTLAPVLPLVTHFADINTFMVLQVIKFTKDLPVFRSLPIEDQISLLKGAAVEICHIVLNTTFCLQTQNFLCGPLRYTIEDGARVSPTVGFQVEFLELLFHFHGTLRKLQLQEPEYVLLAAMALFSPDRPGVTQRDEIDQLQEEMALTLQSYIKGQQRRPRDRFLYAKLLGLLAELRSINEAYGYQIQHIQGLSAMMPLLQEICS
Chain of Thyrotropin receptor (Homo sapiens) (P16473 whole entry, looked up): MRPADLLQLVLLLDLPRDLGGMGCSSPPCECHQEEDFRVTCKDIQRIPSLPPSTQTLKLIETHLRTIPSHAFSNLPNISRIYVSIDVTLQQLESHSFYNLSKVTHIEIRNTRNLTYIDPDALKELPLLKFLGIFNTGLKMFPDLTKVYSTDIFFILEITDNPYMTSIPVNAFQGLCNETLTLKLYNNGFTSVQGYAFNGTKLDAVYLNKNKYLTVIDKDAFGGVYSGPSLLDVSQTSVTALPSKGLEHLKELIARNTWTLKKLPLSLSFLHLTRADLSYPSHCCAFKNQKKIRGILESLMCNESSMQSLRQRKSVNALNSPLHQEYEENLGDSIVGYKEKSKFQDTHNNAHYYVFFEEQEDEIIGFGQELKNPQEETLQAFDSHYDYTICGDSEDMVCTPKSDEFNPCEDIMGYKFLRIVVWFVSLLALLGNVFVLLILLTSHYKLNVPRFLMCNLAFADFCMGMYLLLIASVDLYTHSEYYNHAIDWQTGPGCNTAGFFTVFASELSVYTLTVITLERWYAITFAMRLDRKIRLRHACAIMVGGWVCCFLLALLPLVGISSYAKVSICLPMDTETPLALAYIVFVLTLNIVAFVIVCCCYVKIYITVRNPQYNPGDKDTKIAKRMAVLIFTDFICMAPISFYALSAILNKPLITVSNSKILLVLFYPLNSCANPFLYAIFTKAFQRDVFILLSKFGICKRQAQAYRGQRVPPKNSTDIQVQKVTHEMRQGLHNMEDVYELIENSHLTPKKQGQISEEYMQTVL

Structure (SMILES)	Potency [1]	Potency [2]	Potency [3]	Potency [4]	Potency [5]	Potency [6]	Potency [7]	Potency [8]	Potency [9]	Potency [10]	Potency [11]	Potency [12]	Potency [13]	outcome [14]	Potency [15]	Potency [16]	Potency [17]	Potency [18]	activity change, positive = activation [19]
C[C@@]12C(=O)OC(=O)[C@]1(C)C1CCC2O1	inactive	1.68 µM (active)	1.33 µM (active)	0.668 µM (active)	inactive	inactive	4.77 µM (active)	6.01 µM (active)	inactive	1.69 µM (active)	inactive	–	–	–	–	–	–	–	–
COc1ccccc1C=O	inactive	inactive	inactive	inactive	inactive	inactive	inactive	inactive	inactive	–	inactive	inactive	inactive	inactive	inactive	–	–	–	–
CCc1cccc(C)c1	inactive	inactive	inactive	inactive	inactive	inactive	inactive	inactive	inactive	inactive	inactive	inactive	inactive	inactive	inactive	–	–	–	–
CCOC(/C=C(\C)CCC=C(C)C)OCC	inactive	inactive	inactive	–	inactive	inactive	–	inactive	–	–	inactive	inactive	inactive	inactive	–	inactive	inactive	inactive	4.73%
